The list is not random: actives were taken first. Their share in the collection is about 3.2%.
bovine MsrA act = bovine methionine sulfoxide reductase A activation; purified bovine MsrA, absorbance read-out; activation, % at 10.6 µM; 0.3% of 360,000 active; AID 602163; in the data active = activation above about 7.5%;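 also: 0% = vehicle and 100% = reference activator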
MsrA inh = inhibitors of bovine MsrA; AID 651718; purified bovine MsrA, absorbance read-out; inhibition, % at 15.5 µM; 0.75% of 360,000 active; in the data active = inhibition above about 4.5%;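 also: 0% = vehicle wells with enzyme and 100% = reference inhibitor wells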
PG9 binder = PG9 antibody binding by small molecule; 0.43% of 360,000 active; TR-FRET gp120-PG9 antibody binding; inhibition, % at 6.7 µM; in the data active = inhibition above about 8.5%
HGIII-sPLA2 inh = Blocks human group III sPLA2 activity; Q9NZ20; QFRET BODIPY PC-A2 liposome hydrolysis, fluorescence; inhibition, % at 12.2 µM; 0.56% of 370,000 active; AID 743126;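 active = inhibition above mean plus 3 SD of compounds lying within the high and low control bounds, cut at about 19% in these data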;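 also: 0% = median of test compound wells and 100% = no enzyme DMSO wells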
Target sequence (Q9NZ20 whole entry, looked up): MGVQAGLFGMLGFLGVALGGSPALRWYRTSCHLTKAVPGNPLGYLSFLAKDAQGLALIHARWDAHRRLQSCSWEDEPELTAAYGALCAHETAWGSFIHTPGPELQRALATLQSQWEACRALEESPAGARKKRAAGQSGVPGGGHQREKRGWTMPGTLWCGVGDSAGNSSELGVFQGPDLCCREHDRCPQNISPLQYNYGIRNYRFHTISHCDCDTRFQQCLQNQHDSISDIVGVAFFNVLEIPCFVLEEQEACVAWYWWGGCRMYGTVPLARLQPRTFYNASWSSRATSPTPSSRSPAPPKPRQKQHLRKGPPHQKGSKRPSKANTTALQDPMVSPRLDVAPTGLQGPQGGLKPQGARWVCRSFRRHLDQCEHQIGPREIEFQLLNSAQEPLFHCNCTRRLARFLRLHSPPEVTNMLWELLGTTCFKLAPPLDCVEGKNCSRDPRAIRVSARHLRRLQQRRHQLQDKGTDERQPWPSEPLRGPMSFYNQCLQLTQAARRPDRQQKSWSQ
rCAG binder = molecules binding r(CAG) RNA repeats; r(CAG) RNA repeat, TO-PRO-1 dye displacement fluorescence; inhibition, % at 3 µM; 1.3% of 370,000 active; AID 651821;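 active = inhibition above the plate cutoff, the mean of all test compounds on that plate plus 3 SD, cut at about 35% in these data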;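 also: 0% = DMSO alone and 100% = 100 µM mitoxantrone as full dye displacement; higher means more dye released from RNA so lower well fluorescence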
PG9 binder conf = PG9 antibody binding, confirmed. inhibition, % at 6.7 µM. TR-FRET PG9 antibody binding, biochemical. shares compounds with PG9 binder. 90% of 1,500 active; in the data active = inhibition above about 9%
PGV04 Ab binding = PGV04 control antibody binding, counter-screen; shares compounds with PG9 binder; TR-FRET PGV04 antibody-gp120 binding, biochemical; inhibition, % at 6.7 µM; 95% of 1,500 active; AID 651604; in the data active = inhibition above about 9.5%
Starred values were filed as active, the others as inactive; nt = not tested or not shown.

SMILES | bovine MsrA act | MsrA inh | PG9 binder | HGIII-sPLA2 inh | rCAG binder | PG9 binder conf | PGV04 Ab binding
Cc1n[nH]c(C)c1S(=O)(=O)NCCc1cccc(F)c1 | nt | nt | nt | 6 | 1 | nt | nt
CC1=CC(=C(C#N)C#N)C=C(C)N1Cc1ccc(Cl)cc1 | -4 | 3 | 19* | -3 | -2 | 24* | 31*
CCn1c(Cc2ccccc2)nnc1SCC(=O)Nc1nc2ccccc2s1 | -2 | 0 | 17* | -6 | 2 | 29* | 40*
COCCN(CCOC)C(=O)c1c[nH]c2ccc(S(=O)(=O)N(C)c3ccc(F)cc3)cc2c1=O | -2 | 2 | 9.6* | -3 | 8 | 11* | 12*
O=c1c2ccccc2nc(/C=C/c2cc(Br)ccc2O)n1CCO | -2 | 0 | 0 | -14 | 9 | nt | nt
CCc1cccc(NC(=O)Cn2c(=O)c3cccn3c3ccccc32)c1 | -7 | 1 | 26* | 1 | 6 | 28* | 36*
CON(c1nc(Cl)nc(N(C)C)n1)S(=O)(=O)c1ccc(C)cc1 | -3 | -2 | 10* | 0 | -1 | 6 | 8
Cc1cc(C)c2nc(SCC(=O)N3CC(=O)Nc4ccccc43)c(C#N)cc2c1 | -6 | 1 | 13* | 0 | 9 | 11* | 24*
O=c1c(Br)c(Br)cnn1-c1ccccc1 | -5 | 0 | 13* | 1 | 2 | 18* | 28*
O=C(CCCn1c(SCc2cccc(F)c2)nc2ccccc2c1=O)NCC1CCCO1 (centres undefined) | -5 | -1 | 13* | 2 | -4 | 9.5* | 13*
Nc1cc(Nc2ccccc2)ccn1 | -1 | 0 | 1 | -2 | 2 | nt | nt
CN(CCC#N)C(=O)CSc1nc2scc(-c3ccccc3)c2c(=O)[nH]1 | 0 | 0 | 0 | -9 | 5 | nt | nt
CC(C)CN1CN2Cc3cc(F)ccc3C2CS1(=O)=O (centres undefined) | nt | nt | nt | 4 | 2 | nt | nt
CCN(CC)C(=O)Cn1c2ccccc2c2nc3n(c(=O)c21)CCS3 | nt | nt | nt | 7 | nt | nt | nt
CCOC(=O)c1cc2c(=O)n3ccccc3nc2n(CCCOC)c1=NC(=O)C(C)(C)C | -1 | -1 | -2 | 6 | -1 | nt | nt
O=C(COC(=O)c1ccccc1C(=O)c1ccc(Cl)cc1)NC(c1ccccc1)c1ccccc1 | -11 | 0 | 17* | 13 | 24 | 25* | 47*
Cc1ccc(-n2c(SCC(=O)O)nc3sc4c(c3c2=O)CCCC4)cc1 | -9 | 0 | 1 | -2 | 25 | nt | nt
CCOC(=O)c1cc2sc(C)cc2n1CC(=O)Nc1cccc(C)c1C | -3 | -1 | 11* | 1 | 0 | 11* | 17*
N#Cc1c(N2CCCCC2)nc(N)c2c(N)nc3c(c12)CC(CCl)O3 (centres undefined) | -1 | 1 | 21* | 0 | 22 | 23* | 35*
O=C(COC(=O)c1ccc2ccccc2c1)Nc1ncc(C(F)(F)F)cc1Cl | -7 | -1 | 15* | -3 | -1 | 18* | 27*
Cc1cccc(-c2cccc3c4c([nH]c23)[C@@H]2C[C@H](N(C)C(=O)c3ccco3)[C@H]([C@H](C)O)CN2CC4)c1 | nt | nt | nt | -3 | 3 | nt | nt
O=C(OCc1cn(Cc2ccccc2F)nn1)N1CCCC1 | nt | nt | nt | 1 | 3 | nt | nt
S=c1nc(Cc2ccc(Cl)cc2)[nH]c2ccccc12 | -18 | 0 | 16* | 4 | 3 | 8 | 11*
COc1ccc(Cl)cc1NC(=O)c1nnn(CC(=O)Nc2ccc3c(c2)OCO3)c1N | -7 | 0 | 10* | 2 | 11 | 20* | 27*
CC(=O)c1sc2nc(SCC(=O)NCCc3ccccc3)[nH]c(=O)c2c1C | -12 | 4 | 36* | -12 | 15 | 37* | 42*
SMILES | bovine MsrA act | MsrA inh | PG9 binder | HGIII-sPLA2 inh | rCAG binder | PG9 binder conf | PGV04 Ab binding
O=S1(=O)c2c(cccc2N2CCSCC2)Oc2ccccc2CN1Cc1cn(Cc2ccccc2C(F)(F)F)nn1 | nt | nt | nt | -1 | 9 | nt | nt
COc1ccc(Cc2nnc(SCC(=O)c3ccc4c(c3)NC(=O)CO4)o2)cc1 | -2 | 0 | 9.3* | -29 | 1 | 13* | 30*
CCc1nnc(NC(=O)CSc2nc3cc4c(cc3cc2C)OCCO4)s1 | -7 | -1 | 12* | 1 | 3 | 25* | 43*
Cc1cc(-c2n[nH]c(=S)n2/N=C/C(Cl)=C/c2ccccc2)n[nH]1 | 0 | 1 | 1 | 11 | 32 | nt | nt
CC(=O)N1CCc2cc(S(=O)(=O)NC3CCN(C(=O)C(C)(C)C)CC3)ccc21 | nt | nt | nt | 3 | 1 | nt | nt
Cc1ccc(CC2S/C(=N/N=C/c3ccco3)NC2=O)cc1 (centres undefined) | -12 | 2 | 3 | -1 | 4 | nt | nt
O=C(NC1CCCCN(Cc2ccc(OC(F)(F)F)cc2)C1=O)c1ccc(F)c(F)c1 (centres undefined) | nt | nt | nt | 1 | -2 | nt | nt
Cc1ccc(O)c(CNCCNCc2cc(C)ccc2O)c1 | -10 | 2 | -3 | -14 | 3 | nt | nt
O=C(Nc1ccc2c(c1)C(=O)NC2=O)c1cc(Cl)ccc1Cl | -3 | 1 | 9.5* | 3 | 5 | 10* | 15*
Cc1ccc(O)c(C2=Nc3ccccc3N=C(c3ccco3)C2)c1 | 3 | 2 | 59* | 0 | 6 | 55* | 69*
COc1cccc(NC(=O)CSc2ncc(S(=O)(=O)c3ccccc3)c(=O)[nH]2)c1 | -2 | 1 | 0 | -5 | 20 | nt | nt
CCCCC1=CC2=C(c3ccco3)C(=O)C(C)(OC(=O)c3ccc(OC)cc3)C(=O)C2=CN1C(CO)CO (centres undefined) | -10 | 1 | 13* | 0 | -6 | 14* | 17*
CCOC(=O)CSc1nc2cc3c(cc2cc1C#N)OCO3 | 2 | 0 | 49* | 0 | 2 | 44* | 62*
O=C1c2cccc3cccc(c23)C(=O)N1OS(=O)(=O)c1ccccc1 | -5 | 0 | 28* | -2 | 0 | 28* | 62*
COCCNc1nc2sc3c(c2c(=O)n1Cc1ccco1)CCCCC3 | -4 | -1 | 8.7* | 0 | -3 | 10* | 11*
O=C(C1CCCN1S(=O)(=O)c1cccc([N+](=O)[O-])c1)N1CCN(c2ccccc2)CC1 (centres undefined) | nt | nt | nt | -1 | 1 | nt | nt
O=C(CSc1nnc(-c2n[nH]c3ccccc23)n1-c1ccccc1)Nc1cccc(Cl)c1 | 3 | 1 | 2 | -14 | 3 | nt | nt
COc1cccc(CNC(=O)Cn2c(=O)c3cccn3c3ccccc32)c1 | 0 | 1 | 19* | 8 | -3 | 24* | 44*
N/C(=N\OC(=O)COc1ccc2ccccc2c1Br)c1ccccn1 | -2 | 1 | 4 | -14 | 2 | nt | nt
Cc1ccc(OCCn2c(NC(=O)c3ccco3)nc3ccccc32)cc1 | -2 | 0 | 19* | -7 | 0 | 17* | 25*
CCOC(=O)/C(C#N)=C/Nc1cc(OC)ccc1OC | -2 | 3 | 0 | 3 | -3 | nt | nt
Cn1c(SCC(=O)N2CCc3ccccc32)nnc1-c1ccc(S(=O)(=O)N2CCCC2)cc1 | -2 | 0 | 9.5* | 10 | 4 | 17* | 25*
